Only some compounds are listed: those with a hit (about 0.45% of all), similar ones and a draw of the others.
RGS12 GoLoco inh – RGS12 GoLoco-Gai1 interaction inhibition. P63096. Gai1:RGS12 GoLoco peptide FP, rhodamine, 10 min. Potency, µM (doses to about 61.6 µM), most hits filed as inhibitors. 0.44% of 230,000 active; active means well fitted inhibition curve with a large enough effect, not every such curve was filed as active; inactive means no such curve, though single readings can be large or run the other way; further: nearly all actives have a fitted effect of over 30% in size
TRb-SRC2 inh – TRbeta-SRC2 interaction inhibition. P10828. TRbeta-SRC2 peptide binding, fluorescence polarization; receptor liganded with 1 µM T3. Potency, µM (top dose mostly 106 µM), actives largely listed as inhibitors. 0.065% of 280,000 active. AID 1469; further: nearly all actives have a fitted effect of over 50% in size
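Assay buffer: 20 mM Tris-HCl, 100 mM NaCl, 10% glycerol, 1 mM EDTA, 0.01% NP-40, 1 mM DTT, 1 uM T3, 5% DMSO; TRb LBD 0.6 uM, Texas Red SRC2 20 nM; FP after 5 hr.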
ERG-DNA inh – blocks human ERG Ets domain binding to DNA. 0.028% of 370,000 active. fluorescence polarization, His-ERG Ets domain / labelled DNA. Potency, µM (series often up to 76.9 µM), hits mostly inhibitors. P11308; active means well fitted inhibition curve with a large enough effect in the polarisation, with a control signal flat; inconclusive means small, poorly fitted or top-dose-only effect, or effect the other way, or a change in a side signal; inactive means no such curve, though single readings can be large or run the other way; the % refers to the polarisation;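 further: polarization taken with two DNA probes labelled with fluorescein and Texas red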
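His-tagged ERG Ets domain (1 uM in the protein solution; 300mM KCl, 50mM Tris-HCl, 1mM EDTA, 1mM DTT, pH 7.5) received compound, then a probe mix of 5 nM fluorescein-DNA and 100nM Texas-615-DNA. Fluorescence polarization was read for both dyes.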
Integrin act MD – activates integrin-mediated alleviation for muscular dystrophy; alpha7betagal myoblasts, beta-gal FDG fluorescence, 48 h; AID 624291; Potency, µM (highest dose often 38.3 µM), actives largely listed as activators; 0.064% of 350,000 active; further: nearly all actives have a fitted effect of over 60% in size
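alpha7betagal+/- myoblasts (passage 13, 250/well) treated 48 h at 37C with compounds at 1:260 dilution of DMSO stock. Lysed, then beta-galactosidase activity read as FDG fluorescence (ex 480/em 540) after 30 min, with pre-read for autofluorescence.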
CBFb-RUNX1 inh – CBF-beta/RUNX1 interaction disruption; AID 1477; Q01196+Q13951; 230,000 tested, under 10 active; AlphaScreen CBFb-His/RUNX1-biotin binding, biochemical; Potency, µM (doses to about 59.8 µM), hits mostly inhibitors
Target sequence (Q01196 whole entry, looked up): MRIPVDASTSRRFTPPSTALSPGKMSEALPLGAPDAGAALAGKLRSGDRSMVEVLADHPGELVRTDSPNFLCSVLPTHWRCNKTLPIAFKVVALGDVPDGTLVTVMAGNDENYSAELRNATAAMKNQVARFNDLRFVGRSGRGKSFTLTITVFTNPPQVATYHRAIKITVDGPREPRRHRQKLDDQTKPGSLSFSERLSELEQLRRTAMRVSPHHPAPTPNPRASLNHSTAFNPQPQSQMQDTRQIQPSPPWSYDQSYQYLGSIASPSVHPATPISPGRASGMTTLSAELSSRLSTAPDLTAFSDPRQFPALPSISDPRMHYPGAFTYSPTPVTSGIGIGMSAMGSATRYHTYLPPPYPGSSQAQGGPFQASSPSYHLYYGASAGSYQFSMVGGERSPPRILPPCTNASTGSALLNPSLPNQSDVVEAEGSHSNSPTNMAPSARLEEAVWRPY
Target sequence (Q13951 whole entry, looked up): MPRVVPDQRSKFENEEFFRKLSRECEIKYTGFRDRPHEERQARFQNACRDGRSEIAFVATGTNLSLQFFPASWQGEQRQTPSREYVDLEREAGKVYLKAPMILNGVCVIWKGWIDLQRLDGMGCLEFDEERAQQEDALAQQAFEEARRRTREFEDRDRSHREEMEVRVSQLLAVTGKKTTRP
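CBF-beta (His) and RUNX1 (biotin), 30 nM each; 20 min preassociation; + compound, 15 min; + beads 50 ng each (Ni, streptavidin), 90 min; RT; AlphaScreen read.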
TR SRC2 fluor cs – alters Texas Red total fluorescence, flagging assay interference; 0.29% of 280,000 active; Potency, µM (series often up to 106 µM); TRb/SRC2 Texas Red total fluorescence interference; active means well fitted curve in either direction with a large enough effect; inconclusive means small, poorly fitted or top-dose-only effect
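Human TRb ligand-binding domain at 0.6 uM with 20 nM Texas Red SRC2 peptide in Tris buffer containing 1 uM T3 and 5% DMSO, incubated with compound 5 h at ambient temperature. Total fluorescence (555/632 nm) calculated as parallel + 2 × perpendicular.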
A number is an active result; – = inactive; ? = inconclusive; · = no result shown; ! = a repeat was not active; [ ] = remark or other dose. Unless noted, the call rests on the fitted dose curve; in most records, active means well fitted curve in the direction sought with a large enough effect; inconclusive means small, poorly fitted or top-dose-only effect, or another doubt; inactive means no such curve, though single readings can be large; an effect the other way counts as inactive or inconclusive.

SMILES | RGS12 GoLoco inh | TRb-SRC2 inh | ERG-DNA inh | Integrin act MD | CBFb-RUNX1 inh | TR SRC2 fluor cs
Cc1cccc(Nc2ncnc3ccc(Br)cc23)c1 | – | – | – | – | – | –
COc1cc(-c2nc3sccn3c2Nc2c(C)cccc2C)ccc1O | · | – | – | · | · | 0.004µM[quencher]
Cc1oc2ncn(C)c(=O)c2c1C(=O)N(Cc1ccccc1)C(C)C | · | – | – | · | · | –
Cc1ccc(S(=O)(=O)C(I)I)cc1 | · | – | · | · | · | –
Cc1cccc(C(=O)Nc2nnc(SCC(=O)Nc3ccc4c(c3)oc3ccccc34)s2)c1 | 7.94µM | – | – | – | – | –
CC1(C)CC(=O)C(N=Nc2cc(C(F)(F)F)ccc2Cl)=C(O)C1 | – | – | – | – | – | –
CCCCc1c(CCC)c(=N)c2ccccc2n1C | 11µM | – | – | – | – | –
CCOc1ccc(NC(=O)N2CCC(CN3CCC(C)CC3)CC2)cc1 | · | – | – | · | · | 100µM[quencher]
COc1ccc(C=CC(=O)c2ccc(OCc3ccccc3)c(OC)c2)cc1OC | · | · | · | – | · | ·
C=CCOc1ccc(C(c2c(C(=O)O)[nH]c3ccccc23)c2c(C(=O)O)[nH]c3ccccc23)cc1 | · | · | 35µM | – | · | ·
COC(=O)C1(C(=O)OC)CC2=CC(CC2=O)Cc2ccccc2[C@@H]1C[N+](=O)[O-] (some centres not stated) | 22.4µM | – | · | · | – | –
CCOC(=O)c1c(NC(=O)Cc2coc3cc(C)ccc23)sc2c1CCCC2 | · | ? | – | · | · | 0.1µM[quencher]
Cc1cc2c(N)cccc2nn1 | 8.9µM | – | 11µM | – | – | –
CCCCCCCCCC[n+]1cccc2c3ccccc3ccc21 | 10µM | – | – | ? | – | –
CCOC(=O)c1c(NC(C)=O)no[n+]1[O-] | – | – | – | – | – | –
Oc1c(Br)cc(Br)cc1CNc1cccc2cccnc12 | · | · | – | 12.6µM | · | ·
COC(=O)C1CCC(C(=O)OC)CC1 (configuration not stated) | · | – | · | · | · | –
Cc1oc(CC(C)C)cc1C(=O)Nc1cccc2ccccc12 | – | – | – | – | – | –
COc1ccc2c(c1)[nH]c1c(=O)n(N)cnc12 | – | – | – | – | – | –
Nc1ccccc1S(=O)(=O)Nc1cccc2cccnc12 | · | – | · | · | – | –
Nc1c(N=Nc2ccc(S(=O)(=O)CCOS(=O)(=O)O)cc2)c(S(=O)(=O)O)cc2cc(S(=O)(=O)O)c(N=Nc3ccc(S(=O)(=O)CCOS(=O)(=O)O)cc3)c(O)c12 | · | – | · | · | · | 45µM[quencher]
COc1cccc(C2=Nn3c(nnc3-c3cc(OC)cc(OC)c3)SC2)c1 | · | – | · | · | – | –
[O-][n+]1ccccc1SSc1cccc[n+]1[O-] | – | – | · | · | · | –
CN[C@@H]1[C@H](O[C@@H]2O[C@H](C)[C@@](O)(CO)[C@H]2O[C@H]2[C@H](O)[C@H](O)[C@H](N=C(N)N)[C@@H](O)[C@@H]2N=C(N)N)O[C@@H](CO)[C@H](O)[C@H]1O | – | – | · | · | – | –
CSCC[C@H](NC(=O)[C@H](CC(C)C)NC(=O)CNC(=O)[C@H](Cc1ccc(O)cc1)NC(=O)[C@H](Cc1ccccc1)NC(=O)[C@H](CCC(N)=O)NC(=O)[C@H](CCC(N)=O)NC(=O)[C@@H]1CCCN1C(=O)[C@H](CCCCN)NC(=O)[C@@H]1CCCN1C(=O)[C@@H](N)CCCN=C(N)N)C(N)=O | · | – | · | · | – | ?
SMILES | RGS12 GoLoco inh | TRb-SRC2 inh | ERG-DNA inh | Integrin act MD | CBFb-RUNX1 inh | TR SRC2 fluor cs
CCCNC(=O)C1CCN(c2ncnc3c2nc2n3CCCCC2)CC1 | · | – | – | · | · | –
COC(=O)C1=C(C(=O)OC)[C@@H]2N(C)c3ccccc3[C@@]23C[C@@H](C(=O)OC)N(S(=O)(=O)c2ccc([N+](=O)[O-])cc2)C3=N1 | –[14.2 µM] | –[11.2 µM] | · | · | –[13.1 µM] | –[11.2 µM]
CC1=C(CCC(=O)O)c2cc3nc(cc4[nH]c(cc5[nH]c(cc1n2)c(C)c5C(C)O)c(C)c4C(C)O)C(C)=C3CCC(=O)O (configuration not stated) | 12.6µM | 35.5µM | · | · | · | 44.7µM[fluorescent]
Cc1ccc(-c2nc3ccc(Cl)cn3c2Nc2ccc3c(c2)OCCO3)o1 | · | – | – | · | · | –
CCC1(c2ccc(F)cc2)NC(=O)N(CC(=O)N2c3ccccc3NC(=O)C2(C)C)C1=O (configuration not stated) | · | · | – | – | · | ·
CCN(CC)S(=O)(=O)c1ccc(N=NC2=C(O)CCCC2=O)cc1 | · | 39.8µM | – | – | – | 44.7µM[fluorescent]
COc1ccc2oc(=O)c(-c3nnc(-c4ccc(C)cc4)o3)cc2c1 | · | – | – | · | · | 20µM[quencher]
O=C(CN1CCOCC1)Nc1nc2cc([N+](=O)[O-])ccc2s1 | – | – | – | – | – | –
CC1(C)c2ccccc2N2CC(=O)N(CC(N)=O)C21C (configuration not stated) | – | ? | ? | – | – | 50µM[fluorescent]
CCCCCCC(O)CCCCCCCCCCC(=O)O (configuration not stated) | · | – | · | · | · | –
CCCS(=O)(=O)N1CC(=O)N(c2cc(C)ccc2C)C(C)(C(=O)NC2CCCCCC2)C1 (configuration not stated) | · | – | – | · | · | 25.1µM[quencher]
O=C1c2ccccc2-c2onc3c(NCCO)cc(NC4CCCCC4)c1c23 | · | ? | ? | · | · | 39.8µM[fluorescent]
COc1ccccc1NCCC(=O)OCC(=O)NC1CC1 | – | ? | – | – | – | 3.5µM[quencher]
CCCCCCCCCCCC[N+](C)(C)[O-] | · | – | · | · | · | –
Oc1ccc2oc3c(c2c1)CCCC3 | – | – | – | – | – | –
CC1(C)SC2[C@@H](N=CN3CCCCCC3)C(=O)N2[C@H]1C(=O)O (some centres not stated) | – | – | · | · | · | –
COC(=O)c1nnc(C(=O)NCc2ccccc2)c2[nH]c3ccccc3c12 | – | – | · | · | – | –
CCOC(=O)c1ccccc1NC(=O)NC(C)c1c(-n2cccc2)sc(C)c1C (configuration not stated) | · | – | – | · | · | 22.4µM[quencher]
O=C(NCc1nc2cccnc2n1Cc1ccc(F)cc1)c1ccccc1C(F)(F)F | · | – | – | · | · | –
COc1cc2c(cc1NC(=O)Cc1ccc(C)cc1)oc1ccccc12 | – | – | – | 1.1µM | – | –
CC(O)/C=C/c1cccc[n+]1C (configuration not stated) | 7.94µM | – | · | – | – | –
CCN(Cc1cccc(S(=O)(=O)O)c1)c1ccc(C(=C2C=CC(=[N+](CC)Cc3cccc(S(=O)(=O)O)c3)C=C2)c2ccccc2S(=O)(=O)[O-])cc1 | · | – | · | · | · | –
O=[N+]([O-])c1ccc(NCCO)c(OCCO)c1 | – | – | · | · | – | –
Cc1cc(/C=C\c2ccc3cc(N(C)C)ccc3[n+]2C)c(C)n1-c1ccccc1 | – | ? | – | · | – | 14µM[fluorescent]
O=c1cc(O)c2ccc(O)cc2o1 | – | – | – | – | – | –
SMILES | RGS12 GoLoco inh | TRb-SRC2 inh | ERG-DNA inh | Integrin act MD | CBFb-RUNX1 inh | TR SRC2 fluor cs
Cc1cc([N+](=O)[O-])nn1CC(=O)NCCCN1CCOCC1 | · | · | – | – | · | ·
N#CC1=C(N)Oc2cc(N)ccc2C1c1ccsc1 (configuration not stated) | – | – | – | – | – | –
CCCCc1c(O)c2ccccc2n(CCCC)c1=O | – | – | – | – | – | –
Nc1ccccc1N=Nc1c(S(=O)(=O)O)cc2cc(S(=O)(=O)O)cc(O)c2c1O | –[14.2 µM] | · | · | · | · | ·
COc1ccc(C2CC(=O)c3cc(-c4nc(-c5cccc([N+](=O)[O-])c5)cs4)c(=O)n(-c4ccccc4C)c3C2)cc1 (configuration not stated) | · | – | – | · | · | 89.1µM[quencher]
CN(C)CCNC(=O)C1CCN(c2ncnc3c2nc2n3CCCCC2)CC1 | · | – | – | · | · | 25µM[quencher]

Screens as filed in PubChem.
